Source: PubChem (several laboratories)
GPR7 antag = GPR7 receptor antagonists, primary screen, cell-based, fluorescence, single concentration. GPR7-expressing cells, fluorescence antagonist assay. inhibition, % at 4.4 µM. 290,000 compounds, 1.1% hits. AID 1861, 2009; in the data active means inhibition above about 16%, passing the limit was not always enough;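 further: cells stimulated with the agonist NPW; 0% = agonist with vehicle and 100% = vehicle without agonist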
CHT PAM = CHT positive allosteric modulators, primary screen, cell-based, membrane potential dye, choline EC20. High affinity choline transporter 1 (Homo sapiens), Q9GZV3. CHT-expressing cells; stronger effect = higher value; LV-AA mutant CHT in HEK293 cells. B-score at 10 µM. 310,000 compounds, 0.49% hits. AID 488977, 2010;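 active means initial fluorescence not abnormally high and integrated response B-score, plate-corrected, over 3 SD above library mean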
CHT block = inhibitors of human choline transporter CHT; B-score at 10 µM; 310,000 compounds, 0.86% hits; High affinity choline transporter 1 (Homo sapiens), Q9GZV3; CHT-expressing cells, membrane potential dye, choline response; stronger effect = lower value;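 active means B-score over 3 SD under the library average, and starting fluorescence ratio not unusually high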;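 further: choline stimulus applied at its EC90 after an EC20 pre-addition; B-score computed on integrated fluorescence ratio after choline addition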
Kir21 block = inhibitors of mouse Kir2.1 inward-rectifier potassium channel; Inward rectifier potassium channel 2 (Mus musculus), P35561; HEK293-Kir2.1, FluxOR thallium flux fluorescence; stronger effect = lower value; B-score at 10 µM; 310,000 compounds, 0.85% hits; AID 1672, 2009;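 active means fluorescence ratio B-score at or below minus 3 SD of library scores, with starting-brightness B-score within 2 SD, cut at about -4.2 in these data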;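 further: channel flux triggered by added potassium and thallium sulfate stimulus; B-score of peak minus minimum fluorescence over baseline after thallium stimulus; more negative B-score means stronger Kir2.1 block with less thallium influx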
Target sequence (P35561 whole entry, looked up): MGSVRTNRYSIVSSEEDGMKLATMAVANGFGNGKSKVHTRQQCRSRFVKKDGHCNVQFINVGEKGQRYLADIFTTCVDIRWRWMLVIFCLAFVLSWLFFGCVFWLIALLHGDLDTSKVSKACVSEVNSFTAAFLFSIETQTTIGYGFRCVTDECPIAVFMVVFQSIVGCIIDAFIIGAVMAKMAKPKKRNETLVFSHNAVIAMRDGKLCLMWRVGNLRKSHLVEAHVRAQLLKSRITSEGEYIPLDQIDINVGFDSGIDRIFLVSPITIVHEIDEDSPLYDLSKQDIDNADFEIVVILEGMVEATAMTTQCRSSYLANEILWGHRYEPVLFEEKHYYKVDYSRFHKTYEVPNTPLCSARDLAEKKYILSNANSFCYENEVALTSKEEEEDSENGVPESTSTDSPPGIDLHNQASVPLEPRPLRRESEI
TMEM16A inh = TMEM16A chloride channel inhibitors, primary screen, cell-based, HTS; AID 588511, 2011; Anoctamin-1 (Mus musculus), Q8BHY3; normalized B-score (activity score, 25-100; higher = stronger inhibition) at 10 µM; 310,000 compounds, 1.2% hits; HEK293 TMEM16A/YFP iodide influx fluorescence, ionomycin;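 active means ratio plate-corrected score three or more library SD toward inhibition, starting fluorescence score within five deviations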;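 further: score derived from kinetic fluorescence span divided by baseline fluorescence per well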
ANO1 activ = TMEM16A chloride channel activators or potentiators, primary screen, cell-based, HTS; B-score at 10 µM; 340,000 compounds, 0.3% hits; HEK293 TMEM16A/YFP-H148Q/I152L, iodide quench fluorescence; stronger effect = lower value; Anoctamin-1 (Mus musculus), Q8BHY3;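 active means fluorescence-ratio B-score plate-corrected deviation score at least 3 library SD below zero, with starting fluorescence score within 5 deviations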;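 further: channel opened by trigger with iodide after compound preincubation; score built on the fluorescence ratio of max minus min over baseline; more negative score means more quench and so TMEM16A activation or potentiation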
An asterisk follows results filed as active; i = inactive; . = no result given. An excerpt weighted towards active compounds, which were near 3.7% of everything screened.

SMILES | GPR7 antag | CHT PAM | CHT block | Kir21 block | TMEM16A inh | ANO1 activ
CC1CCN(S(=O)(=O)c2ccc(NC(=O)CNC3CCCCC3)cc2)CC1 | -1 | i | i | -0.14 | i | i
C=C1C(=O)C23CCC4C(C)(C(=O)OC)CCCC4(C)C2CCC1(O)C3 (stereo not drawn) | . | . | . | . | . | -8.6*
O=C(O)CSCC(=O)N(Cc1ccccc1)c1nc(-c2ccccc2)c(-c2ccccc2)s1 | -11 | i | i | 1.6 | 100* | i
O=C1NC(=O)C2(CCCCC2C2CCCCC2)N1 (stereo not drawn) | . | . | . | . | . | i
Cc1cc(C)cc(C(=O)NC(CC(N)=O)c2ccc(N3CCN(C)CC3)c([N+](=O)[O-])c2)c1 (stereo not drawn) | 1 | i | i | -0.01 | i | i
CC(C)CCN1CCN(Cc2ccc(C#CC(C)(C)O)s2)CC1CCO (stereo not drawn) | 0 | i | i | -0.02 | i | -8.5*
COc1ccc(Cn2nnnc2C(c2cccs2)N2CCN(c3ccccc3)CC2)cc1 (stereo not drawn) | -9 | i | i | -0.38 | i | i
N#CC1=C(SCc2ccccc2)NC(=O)CC1c1ccc(O)cc1 (stereo not drawn) | -7 | i | i | -4.4* | i | i
Cc1cccc(S(=O)(=O)Nc2ccc(C)c3c2OC(C)(C)C3)c1 | -8 | i | i | -5.9* | i | i
OCCc1c[nH]c2ccc(C(F)(F)F)cc12 | 6 | i | i | 2 | i | i
Cc1cc(C)c2nc(N3CCN(C)CC3)c(C#N)cc2c1 | -9 | i | i | -1.2 | i | .
Cc1ccc(C)c(OCC(=O)N/N=C/c2c(C)nn(-c3ccccc3)c2Cl)c1C | -1 | i | i | -4.4* | i | i
CCN(c1ccccc1)S(=O)(=O)c1ccc(Cl)nc1 | -2 | i | i | -4.3* | i | i
Cc1ccc(NC(=O)C2=C(c3ccccc3)S(=O)(=O)CCS2(=O)=O)cc1 | 34* | i | i | -5.7* | i | i
CCn1c(CSCc2ccc(C)cc2)nnc1SCC(=O)N1CCN(c2ccccc2)CC1 | -5 | i | i | 1.1 | 25* | i
O=C(CC1NCCc2ccccc21)Nc1ccc(Oc2ccccc2)cc1 (stereo not drawn) | 21* | i | i | -1.2 | i | i
COc1cccc(-c2coc3c(C)c4oc(=O)c(CC(=O)O)c(C)c4cc23)c1 | -15 | i | i | -0.91 | i | i
Cc1cc(C)c(NS(=O)(=O)c2cccc3cccnc23)c(C)c1 | -20 | i | i | -4.4* | i | i
COC(=O)Oc1c(Br)c(=O)oc2ccccc12 | -2 | i | i | -4.8* | i | i
COc1ccc(CCNC(=O)CSc2nn(-c3ccccc3)c(=S)s2)cc1 | -4 | i | i | 0.08 | i | i
Oc1c(Br)cc(/C=N/n2c(-c3ccccc3)n[nH]c2=S)cc1Br | -10 | i | i | 0.48 | i | i
CC1CCCC(C)N1C(=O)COC(=O)COc1ccc(C#N)cc1 (stereo not drawn) | . | . | . | . | . | i
CCCCN(CCCC)CCNC(=O)CN1C(=O)COc2ccc(S(=O)(=O)N3CCC(C)CC3)cc21 | -16 | i | i | -1.9 | i | i
O=C(CNCCC1=CCCCC1)Nc1ccc(N2CCCCCC2)cc1 | -13 | i | i | -5.6* | i | i
CSc1nc(Cl)c(Cc2ccc(OC(C)C)cc2)c(N(C)C)n1 | 2 | i | i | 0.01 | i | i
SMILES | GPR7 antag | CHT PAM | CHT block | Kir21 block | TMEM16A inh | ANO1 activ
COc1ccc(CN(C(=O)c2cccs2)c2ccccc2)cc1 | -1 | i | i | 0 | i | i
CN(C)CC/C=C1/c2ccc(F)cc2Sc2ccc(Cl)cc21 | . | i | i | -6.9* | i | i
CC(C)(C)c1ccc(NC(=O)c2c(F)cccc2Cl)cc1 | 4 | i | i | 0.03 | i | i
FC(F)C(F)(F)C(F)(F)C(F)(F)c1cc(-c2ccccc2)n[nH]1 | -3 | i | i | 1.5 | 100* | i
CCN1c2ccccc2-c2nc3ccccc3n2C1c1ccco1 (stereo not drawn) | 5 | i | i | -6.4* | i | i
CCOc1ccc(-n2c(SCC(=O)Nc3ccc(CC)cc3)nc3n[nH]c(C)c3c2=N)cc1 | -12 | i | i | 1.5 | i | -6.4*
COc1ccc(CCNC(=O)COc2ccc(N(C)S(=O)(=O)c3ccc(Cl)cc3)cc2)cc1 | 6 | . | . | -5.9* | . | i
CCCCOC(=O)C[N+](C)(C)CCOC1CC2CCC1(C)C2(C)C (stereo not drawn) | -2 | i | i | -0.97 | i | i
Cc1ccc(OCCn2cnc3c2c(=O)n(C)c(=O)n3C)cc1 | -5 | i | i | 2.4 | i | i
Cc1ccc2nc3c(c(Nc4ccccc4)c2c1)CCC3 | 0 | i | i | -4.4* | i | i
Cc1ccc(S(=O)(=O)NCCNc2ccccc2[N+](=O)[O-])cc1 | 6 | i | i | -4.3* | i | i
CC(C)(CNC(=O)c1ccccc1F)CNC(=O)c1ccccc1F | . | i | i | -0.82 | i | i
COc1ccccc1C(=O)OCc1nc(N)nc(Nc2ccccc2C)n1 | -5 | i | i | -5.2* | i | i
COc1ccc(-c2nnc3ccc(SC(C(C)=O)C(C)=O)nn23)cc1OC | -13 | i | i | -1.3 | i | i
COc1ccc(OC)c(NS(=O)(=O)c2cc3c4c(c2)CCN4C(=O)CC3)c1 | . | . | . | -1.9 | . | i
CC(=O)n1cc(N(C(=O)CCl)c2ccc([N+](=O)[O-])cc2)c2ccccc21 | 21* | i | i | -3 | i | i
CN(CC(=O)NC(=O)Nc1ccccc1F)Cc1ccccc1F | . | . | . | . | . | i
